The record followed here is PubChem BioAssay AID1259421 (Broad Institute, 2018).

Each structure is given as a SMILES string. Several values for one entry are separate records, joined by “and”; a condition that tells them apart may be missing. Equal values may be shown once. Hit rate of the full screen: of about 6,400 compounds, about 610 (9.5%) were called active. Rule as the data show it: active = activity change below about -70%; inconclusive = no clear call, values can overlap the other calls; inactive = above that. Shown is part of a subset that was picked to be rich in actives. The source holds several records for some structures; these can differ, active in one and inactive in another.

The nature of this experiment: Toxoplasma gondii ME49Luc growth in HeLa cells, luciferase, no IFN-y, primary screen (AID 1259421). The following applies: T. gondii ME49Luc in HeLa, 72 h, stronger effect = lower value, concentration not given here.
`CC(C)n1cnc2c(NCc3ccccc3)nc(NCCCO)nc21`: the activity change, negative = inhibition was 0.139% (inactive).

Turning to `O=C(NCCCCN1CCOCC1)c1cc2ccccc2o1`, the activity change, negative = inhibition was 0.553% (inactive).

As for `CNC(=O)C1OC(n2cnc3c(NCc4cccc(I)c4)nc(Cl)nc32)C(O)C1O` (stereo not given), the activity change, negative = inhibition is -2.06% (inactive).

For `COc1ccc2oc3ccccc3c(=O)c2c1`, the activity change, negative = inhibition was 118% (inactive).

In the case of `CCNC(=O)C1OC(n2cnc3c(N)nc(NCCc4ccc(CCC(=O)O)cc4)nc32)C(O)C1O` (stereo not given), the activity change, negative = inhibition was 1.12% (inactive).

Consider `O=C(O)c1cc(=O)c2c3nc4ccccc4oc-3cc(=O)c2[nH]1`, for which the activity change, negative = inhibition was 1.96% (inactive).

Regarding `C#C[C@]1(OC(C)=O)CCC2C3CCC4=CC(=O)CC[C@@H]4C3CC[C@@]21C` (stereo not given in full), the activity change, negative = inhibition was -79.9% (active) and -90.3% (active).

For the compound `N=[N+]=CC(=O)CC[C@H](N)C(=O)O`, the activity change, negative = inhibition was 0.432% (inactive).

Regarding `O=c1[nH]cc(F)c(=O)[nH]1`, the activity change, negative = inhibition is -79.7% (active) and -73.9% (active).

Regarding `CCn1c2ccccc2c2cc(Nc3ccnc(NCCCN4CCOCC4)n3)ccc21`, the activity change, negative = inhibition is -53.7% (inactive).

Take `COc1ccc2cc1Oc1cc3c(cc1OC)CC[N+](C)(C)[C@H]3Cc1ccc(cc1)Oc1c(OC)c(OC)cc3c1[C@@H](C2)[N+](C)(C)CC3`: the activity change, negative = inhibition was 18.6% (inactive).

On to `CC1(O)C(O)C(CO)OC1n1ccc(N)nc1=O` (stereo not given), for which the activity change, negative = inhibition was 27.1% (inactive).

Consider `CCO[C@H]1OC(=O)C[C@@H]1NC(=O)[C@@H]1CCCN1C(=O)[C@@H](NC(=O)c1ccc(N)c(Cl)c1)C(C)(C)C`, for which the activity change, negative = inhibition was 3.07% (inactive).

As to `CCCCCCCCCCCCCCCC(=O)OC[C@H](COP(=O)(O)OCC[N+](C)(C)C)OC(=O)CCCCCCCCCCCCCCC`, the activity change, negative = inhibition was -5.4% (inactive).

As for `CC[C@@H](C(=O)O)C1CC[C@H](C)C([C@@H](C)[C@H](O)[C@H](C)C(=O)[C@H](CC)C2O[C@]3(C=C[C@@H](O)[C@]4(CC[C@@](C)(C5CC[C@](O)(CC)[C@H](C)O5)O4)O3)[C@H](C)C[C@@H]2C)O1` (stereo not given in full), the activity change, negative = inhibition is -72.7% (active) and -80.8% (active).

For the compound `Cc1[nH]c(C)c(Cl)c(=O)c1Cl`, the activity change, negative = inhibition is -1.17% (inactive) and -3.71% (inactive).

`CN(Cc1ccccc1)C(=O)C(Cc1ccc2ccccc2c1)NC(=O)C1CCCN1C(=O)Nc1ccccc1[N+](=O)[O-]` (stereo not given): the activity change, negative = inhibition is 0.794% (inactive).

`NC(N)=NC(N)=NCCc1ccccc1`: the activity change, negative = inhibition was -13.4% (inactive).

For `Cc1cc(/C=C/C#N)cc(C)c1Nc1ccnc(Nc2ccc(C#N)cc2)n1`, the activity change, negative = inhibition was 17.7% (inactive).

With `CO[C@H]1C=CO[C@@]2(C)Oc3c(C)c(O)c4c(O)c(c(/C=N/N5CCN(C6CCCC6)CC5)c(O)c4c3C2=O)NC(=O)/C(C)=C\C=C[C@H](C)[C@H](O)[C@@H](C)[C@@H](O)[C@@H](C)[C@H](OC(C)=O)[C@@H]1C`, the activity change, negative = inhibition was -5.33% (inactive).

In the case of `Nc1ncnc2c1ncn2[C@@H]1O[C@H](CO)[C@@H](O)[C@H]1O`, the activity change, negative = inhibition was 6.4% (inactive).

Turning to `COc1ccc(C(=O)N2CCCc3cc(C4=NNC(=O)SC4C)ccc32)cc1OC` (stereo not given), the activity change, negative = inhibition was -41.6% (inactive).

For the compound `CC(=O)O[C@@]12CO[C@@H]1C[C@H](O)[C@@]1(C)C(=O)[C@H](O)C3=C(C)[C@@H](OC(=O)[C@H](O)[C@@H](NC(=O)OC(C)(C)C)c4ccccc4)C[C@@](O)([C@@H](OC(=O)c4ccccc4)C12)C3(C)C` (stereo not given in full), the activity change, negative = inhibition was -80.2% (active).

Take `O=C(/C=C\n1cnc(-c2cc(C(F)(F)F)cc(C(F)(F)F)c2)n1)NNc1cnccn1`: the activity change, negative = inhibition is -78.8% (active).

For the compound `COc1cccc(Nc2c(C(N)=O)cnc3c(C)cc(S(=O)(=O)c4cccc(C(=O)N(C)C)c4)cc23)c1`, the activity change, negative = inhibition was -9.54% (inactive).

For the compound `C[C@@H]1COC(Nc2ccc3ncnc(Nc4ccc(OCc5nccs5)c(Cl)c4)c3c2)=N1`, the activity change, negative = inhibition is -65.9% (inactive).

Regarding `CN(C)CCOC(=O)COc1ccc(Cl)cc1`, the activity change, negative = inhibition is 4.1% (inactive) and 6.57% (inactive).

On to `O=C1c2c(O)ccc(O)c2C(=O)c2c(NCCNCCO)ccc(NCCNCCO)c21`, for which the activity change, negative = inhibition was -73.8% (active) and -3.38% (inactive).

On to `CC1(C)SC2C(NC(=O)[C@H](NC(=O)N3CCNC3=O)c3ccccc3)C(=O)N2C1C(=O)O` (stereo not given in full), for which the activity change, negative = inhibition is 33.6% (inactive).

Regarding `C=CCOC(Cn1ccnc1)c1ccc(Cl)cc1Cl` (stereo not given), the activity change, negative = inhibition is 26.1% (inactive) and 17.1% (inactive).

Take `CCN(CCO)CCCOc1ccc2c(Nc3cc(CC(=O)Nc4cccc(F)c4)[nH]n3)ncnc2c1`: the activity change, negative = inhibition is 18.9% (inactive).

For `CN1C(=O)C[C@@H](C(=O)N[C@@H](Cc2cnc[nH]2)C(=O)N2CCC[C@H]2C(N)=O)NC1=O`, the activity change, negative = inhibition is -66.5% (inactive).

On to `COc1cc2oc3cc(OC)c(OC)c(CC=C(C)C)c3c(=O)c2c(O)c1CC=C(C)C`, for which the activity change, negative = inhibition was 7.82% (inactive).

For the compound `COc1cc2nccc(Oc3ccc(NC(=O)NC4CC4)c(Cl)c3)c2cc1C(N)=O`, the activity change, negative = inhibition was 6.94% (inactive) and -7.61% (inactive).

Regarding `COc1ccc(C(=O)NCc2cccnc2)cc1C(=O)NCc1cccnc1`, the activity change, negative = inhibition was 7.12% (inactive).

With `CC(=O)OC[C@H]1O[C@@H](n2ccc(=O)[nH]c2=O)[C@H](OC(C)=O)[C@@H]1OC(C)=O`, the activity change, negative = inhibition was 8.3% (inactive).

Take `COc1ccccc1N1CCN(CC2CN3C(=O)N(C)c4ccccc4C3=N2)CC1` (stereo not given): the activity change, negative = inhibition is 1.95% (inactive).

Take `Nc1c2c(nc3ccccc13)CCCC2`: the activity change, negative = inhibition is -1.53% (inactive) and -2.1% (inactive).

Regarding `CC12CCC3c4ccc(O)cc4CCC3C1C[C@H](O)[C@@H]2O` (stereo not given in full), the activity change, negative = inhibition is -75.1% (active).

Turning to `CN(CC(=O)O)C(=N)N`, the activity change, negative = inhibition was 15.6% (inactive).
